The source of these data is PubChem BioAssay (NCATS).

Structures are written as SMILES. Inconclusive results are not listed. Activity calls are given as the source filed them. Calls come from the whole dose curve; as a rule, active = well fitted inhibition curve with a large enough effect; inconclusive = small, poorly fitted or top-dose-only effect; inactive = flat fitted curve, though single readings scatter.

Common to all, as to assay: qHTS profiling for inhibitors of Plasmodium falciparum proliferation (AID 504749); note: nearly all actives have a fitted effect of over 60% in size
Details in all cases: P. falciparum in erythrocytes, SYBR Green DNA, 72 h; series mostly up to 28.7 µM
On the technique in general: Quantitative high-throughput screening tests each substance at several concentrations.

In one assay the test system is CP185. The procedure, abridged: (§1)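 Readout was DNA-dye fluorescence from lysed cultures, ex 485/em 535 nm. Parasitized red cells had grown 72 h with compound; data scaled between 0.29 uM artemisinin and DMSO wells and corrected using vehicle-only plates.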
A further assay concerns CP192. Summed up:
as §1

The next assay deals with CP203. The procedure, abridged: as §1
The next assay relates to CP237. Summed up: as §1
Another assay relates to CP262. Summed up: as §1
The test system of another assay is CP194. The procedure, abridged:
as §1

Another assay deals with CP201. Summed up:
as §1

The next assay concerns CP211. The procedure, abridged:
as §1

The next assay relates to CP215. The procedure, abridged:
as §1

Another assay relates to CP217. Summed up: as §1
A further assay deals with CP238. The procedure, abridged:
as §1

In another assay the test system is CP247. The procedure, abridged:
as §1

Another assay deals with CP250. The procedure, abridged: as §1
The test system of a further assay is CP252. Summed up:
as §1

Another assay concerns CP260. Summed up:
as §1

The next assay deals with CP265. Summed up:
as §1

The next assay deals with CP266. Summed up: as §1
The next assay deals with CP268. The procedure, abridged: as §1
The test system of another assay is CP191. Summed up: as §1
Another assay deals with CP256. The procedure, abridged: as §1
Potency is the fitted concentration of half-maximal effect.

As to `CCC1(C2=NCCN2)Cc2ccccc2O1` (stereo unspecified), the figures for the Potency with CP185, with CP203 and in the assay on CP237 were 10 µM (active), 10.7 µM (active) and 10 µM (active), respectively. Further, the Potency entry in the assay with CP192 and with CP262 was “inactive” each time.

With `Cc1ccc(-c2nc3ccc(C)cn3c2CC(=O)N(C)C)cc1`, the Potency result in the assay with CP185, in the assay with CP192, in the assay on CP194, with CP201, with CP203 and in the assay with CP211 was “inactive” throughout. Further, the Potency entry in the assay on CP215, in the assay with CP217, with CP237, in the assay on CP238, in the assay on CP247 and with CP250 was “inactive” in each case. Moreover, the Potency entry in the assay with CP252, with CP260, in the assay on CP262, in the assay with CP265, in the assay with CP266 and with CP268 was “inactive” throughout.

For `O=c1[nH]c2ccccc2n1C1CCN(CCCC(c2ccc(F)cc2)c2ccc(F)cc2)CC1`, the Potency entry with CP185, in the assay on CP192, with CP201, with CP203, with CP217 and with CP238 was “inactive” throughout. Moreover, the Potency entry in the assay with CP247, in the assay with CP250, in the assay with CP252, in the assay with CP262, in the assay on CP265 and with CP266 was “inactive” throughout. Also, the Potency entry in the assay on CP268 was “inactive”. Moreover, the Potency was 13.5 µM (active) in the assay on CP215, 7.94 µM (active) in the assay on CP237 and 12.6 µM (active) with CP260.

Regarding `CCOC(=O)C1(c2ccccc2)CCN(CCC(C#N)(c2ccccc2)c2ccccc2)CC1`, the Potency in the assay on CP185 is 3.16 µM (active); in the assay with CP191, 3.16 µM (active); in the assay with CP192 it was 4.78 µM (active); with CP201, 4.26 µM (active); with CP215 it was 4.26 µM (active); in the assay with CP217, 3.16 µM (active). In addition, the Potency in the assay on CP237 is 3.98 µM (active); in the assay on CP238, 3.16 µM (active); with CP247, 4.47 µM (active); with CP250 it was 3.55 µM (active); in the assay on CP252, 3.55 µM (active); in the assay on CP256 it was 1.58 µM (active). Also, the Potency is 3.55 µM (active) in the assay with CP260; 5.36 µM (active) with CP262; 2.51 µM (active) in the assay on CP265; 6.01 µM (active) with CP266; 3.79 µM (active) in the assay on CP268.

Turning to `CCCC1CCCCN1` (stereo unspecified), the Potency result with CP185, in the assay with CP191, in the assay on CP192, in the assay with CP194, in the assay on CP201 and in the assay on CP215 was “inactive” in each case. For the same compound, the Potency result in the assay on CP217, in the assay on CP237, in the assay with CP238, in the assay with CP252, in the assay with CP256 and with CP260 was “inactive” in each case. In addition, the Potency result with CP262, in the assay with CP265 and in the assay with CP268 was “inactive” each time.
